Results with a measured potency or affinity are listed apart. Activity calls are given as the source filed them.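 How the source made its calls: active means falling luciferase signal whose fitted half-maximal concentration is at most twice the top tested dose; inconclusive means flat inhibition between 30 and 70% or a poor curve fit; inactive means the rest.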

The assay in a line: off-target signal loss in HeLa-CEM21 co-culture – HeLa F-luc CTL cells, cherry-picked, counter-screen for HIV-1 Env fusion inhibitor project, dose response (AID 652040).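 Further: more negative values mean stronger loss of luciferase signal.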 Conditions: HeLa-F-luc CTL cells with CEM21, firefly luciferase counterscreen; series mostly up to 35 µM. (Counterscreens check selectivity or assay interference.)
With `Cc1oc(-c2ccccc2F)nc1CN1CCC(C(=O)NCCC2=CCCCC2)CC1`, the outcome was inactive. The same measure for `COc1ccc(C(=O)Nc2nc(-c3ccc(S(=O)(=O)N4CCOCC4)cc3)cs2)cc1`: “inactive”. The same measure for `CCCCOCCCNc1ncnc2c1[nH]c1ccccc12`: “inactive”. The same measure for `COCCCNC(=O)c1sc2ncnc(N3CCc4ccccc4C3)c2c1C`: “inactive”. Turning to `Cc1nc2sc(C(c3ccco3)N3CCC(Cc4ccccc4)CC3)c(O)n2n1` (configuration not stated), the call was inactive. Turning to `CC(C)(C)c1ccc(-c2noc(CCC(=O)NCC3CCCO3)n2)cc1` (configuration not stated), the compound was classed as inactive. As to `C#CCn1c(=O)c2c(ncn2C)n(C)c1=O`, the compound was called inactive.

For `CCC(=O)N(C)C(c1ccccc1Cl)c1nnnn1-c1c(C)cccc1C` (configuration not stated), the call was inactive. Regarding `CCC12CN(S(=O)(=O)c3ccc(C)cc3)CC(CC)(CN(S(=O)(=O)c3ccc(C)cc3)C1)C2=O`, the outcome was inactive. For `CN1CC(c2ccccc2)C2(SC(=S)N(Cc3ccco3)C2=O)C12C(=O)Nc1ccccc12` (configuration not stated) the value was “inactive”. Consider `Nc1ccn([C@@H]2O[C@H](C(=O)NCc3ccc4c(c3)OCO4)[C@@H](O)[C@H]2O)c(=O)n1`, for which the call was inactive. For `COc1ccc(/C=C/c2cc(-c3ccc(C)cc3)o[n+]2C)cc1` the value was “inactive”; for `COc1ccc(CCNC(=O)COC(=O)c2cccn2C)cc1`, “inactive”. The same measure for `c1ccc2c(c1)ncn2CCCCOc1ccc2c(c1)CCC2`: “inactive”; for `Cc1cccc(C)c1NC(=O)N1CCN(c2nc3ccccc3s2)CC1`: “inactive”. For `O=C(Nc1ccc(Cl)cc1)C1CCCN(C2=NS(=O)(=O)c3ccccc32)C1` (configuration not stated) the value was “inactive”. `COc1ccc(S(=O)(=O)N2CCCCC2)cc1NC(=O)CN(Cc1ccco1)Cc1ccco1`: the call was inactive.

The values are drawn from PubChem BioAssay AID652040 (Broad Institute, 2013).
